Data from PubChem BioAssay AID743287 (Broad Institute, 2014).
Out of some 370,000 compounds screened, about 2,300 (0.62%) were called active.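 How the source made its calls: active means lowest replicate activation of at least 40%, so every replicate reaches that level; inactive means the rest.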 For the sample, actives were picked, then their nearest neighbours and some compounds at random.

Assay: GLuc luminescence reporter in INS-1E cells, primary screen for activators of glucose-dependent secretion of insulin (AID 743287);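 further: 0% = median of neutral control wells and 100% = median of IBMX positive control wells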
Conditions: INS-1E GLuc reporter insulin secretion, 2-3 h, at 16.6 µM, active compounds read high

activation, inactive:
CCCC(=O)Nc1ccc2c(c1)C(=O)N(C)[C@@H]1CC[C@H](CC(=O)NCCOC)O[C@H]1CO2 -1.04%
C[C@@H]1CN([C@@H](C)CO)C(=O)c2cccc(N(C)C)c2O[C@H]1CN(C)S(=O)(=O)c1cccs1 4.92%
Cc1noc(C)c1NC(=O)Nc1ccc2c(c1)C(=O)N([C@@H](C)CO)C[C@H](C)[C@@H](CN(C)C)O2 11.6%
COc1ccc(CN(C)C[C@H]2Oc3c(NC(=O)c4cnccn4)cccc3C(=O)N([C@H](C)CO)C[C@@H]2C)cc1 3%
CCC(=O)N1CCC2(CC1)CN(Cc1cccc(OC)c1)[C@@H](CO)c1[nH]c3cc(OC)ccc3c12 5.34%
CCOC(=O)c1cc(S(=O)(=O)NCCc2ccc(OC)c(OC)c2)cn1C 13.8%
COc1cccc(-n2nc(C(=O)N3CCN(Cc4ccccc4)CC3)c3ccccc3c2=O)c1 -2.64%
COc1ccc(CCNC(=O)CSc2nnc3ccc(-c4ccncc4)nn23)cc1 4.35%
COC(=O)C1=C(C)N(Cc2cccc(C(F)(F)F)c2)C(=NCc2cccc(C(F)(F)F)c2)NC1c1ccccc1C(F)(F)F (centres undefined) 23.9%
CC1(C)OC(=O)C2=C(C[C@@H](C3CC3)O[C@H]2CCc2cccc(Cl)c2)O1 -7.22%
C=CCc1cccc2cc(C(=O)Nc3ccc(NC(C)=O)cc3)c(=O)oc12 6.64%
N#Cc1ccc(-c2ccc([C@@H]3[C@H]4CNC[C@@H]3N4Cc3ccc4c(c3)OCO4)cc2)cc1 3.4%
O=C(CN(CC1CCCO1)C(=O)CNS(=O)(=O)c1ccccc1)NCc1ccccc1 (centres undefined) 1.79%
C[C@H](CO)N1C[C@H](C)[C@@H](CN(C)C(=O)Cc2ccncc2)Oc2ncc(C#CCN(C)C)cc2C1=O 36.3%
C[C@@H]1CN([C@@H](C)CO)C(=O)CCCn2cc(nn2)CO[C@@H]1CN(C)S(=O)(=O)c1ccccc1C#N 4.61%
COc1ccc2c3c([nH]c2c1)[C@@H](CO)N(C(=O)C1CC1)CC31CCN(C(=O)c2ccncc2)CC1 1.51%
O=C(NNC(=O)c1cccc(S(=O)(=O)Nc2ccc(Cl)cc2)c1)c1ccc(=O)[nH]c1 0.241%
COc1ccccc1CN1[C@H](CO)[C@H](c2ccccc2)C12CN(C(=O)c1ccccn1)C2 -3.88%
C[C@@H]1CN([C@@H](C)CO)C(=O)c2cc(/C=C/c3ccccc3)cnc2O[C@H]1CN(C)C(=O)C1CCC1 -16.6%
C#CC(CCN1CCCCC1)(OC)c1ccccc1 (centres undefined) 17.7%
C[C@@H]1CN([C@@H](C)CO)C(=O)c2cc(NC(=O)Nc3ccccc3)ccc2O[C@H]1CN(C)S(=O)(=O)c1ccccc1 6.36%
CO[C@H]1CN(C)C(=O)c2ccc(NC(=O)NC(C)C)cc2OC[C@H](C)N(Cc2cncnc2)C[C@@H]1C -3.42%
CCC1OC(c2ccc([N+](=O)[O-])cc2)=Nc2ccccc21 (centres undefined) 0.826%
S=C(Cc1ccc(Cl)cc1)N1CCOCC1 9.43%
CCn1c(C)cc(=O)cc1-c1ccc(Cl)cc1 9.35%
COc1ccccc1CNS(=O)(=O)c1cc(C(=O)NCc2ccccn2)c(Cl)cc1Cl 4.38%
CNC[C@@H]1Oc2cc(-c3ccccc3OC)ccc2S(=O)(=O)N([C@H](C)CO)C[C@H]1C 5.62%
O=C(C[C@H]1CC[C@H]2[C@@H](COC[C@@H](O)CN2S(=O)(=O)c2ccc(Cl)cc2)O1)NCCN1CCCCC1 17.3%
CN1C(=O)c2cc(NS(C)(=O)=O)ccc2OC[C@H]2O[C@H](CC(=O)NCc3ccccc3)CC[C@H]21 4.81%
O=C(CN1CCSCC1)N/N=C/c1ccc(F)cc1 -0.738%
CN(C)C(=O)[C@@H]1[C@@H](CO)[C@@H]2Cn3c(ccc(-c4ccccc4)c3=O)[C@@H]2N1CCC(F)(F)F 21.1%
CCCCc1c(-c2ccc(Cl)cc2)ncn1CCc1ccccc1OC -9.43%
COc1ccc(/C=C/C(=O)Nc2ccc(C34CC5CC(CC(O)(C5)C3)C4)cc2)cc1OC 11.4%
C[C@H](O)C#Cc1cnc2c(c1)C(=O)N([C@@H](C)CO)C[C@H](C)[C@H](CN(C)C(=O)c1ccccc1)O2 11.8%
COc1ccc(NC(=O)Nc2cccc3c2O[C@H](CN(C)Cc2ccc(Cl)c(Cl)c2)[C@H](C)CN([C@@H](C)CO)C3=O)cc1 -19%
CC(=O)N1[C@H](CN(C)S(=O)(=O)c2ccccc2)[C@H](c2ccccc2)[C@@H]1CO 2.97%
C[C@@H]1CN([C@@H](C)CO)C(=O)Cc2cc(NC(=O)Cc3ccccc3)ccc2O[C@H]1CN(C)Cc1ccc(C(=O)O)cc1 12.1%
CCc1nc2c(OCc3ccc(F)c(F)c3)cccn2c1N(C)C(=O)c1ccco1 -1.95%
CCCNC(=O)N1CC(=O)N2[C@H](CO)[C@@H](c3ccc(-c4ccc(F)cc4)cc3)[C@H]2C1 -19.7%
CN(C)C(=O)C[C@H]1CC[C@@H](NC(=O)Nc2cccc(F)c2)[C@H](CO)O1 3.3%
COc1cccc(-c2cnc3c(c2)C(=O)N([C@H](C)CO)C[C@H](C)[C@H](CN(C)S(=O)(=O)c2cccc(F)c2)O3)c1 -6.84%
NC(=O)c1oc2ccccc2c1NC(=O)Cc1ccccc1 9.27%
O=C(CSc1nc2ccccc2c(=O)n1CCCO)NC1CC1 4.63%
O=c1c2ccccc2ncn1CCc1ccncc1 2.05%
O=C(Nc1ccc(F)cc1)N1CC(=O)N2[C@H](CO)[C@H](c3ccc(C#Cc4ccccc4)cc3)[C@H]2C1 -21.6%
Cc1nc2ccccn2c(=O)c1NC(=O)c1cccs1 3.74%
CC1CN(Cc2ccco2)C(=S)N(c2ccccc2)C1=O (centres undefined) 10.7%
C/C=C/c1ccc(C2[C@H]3CNC[C@@H]2N3CC2CCOCC2)cc1 (some centres undefined) 8.12%
CC1(C(=O)NS(=O)(=O)c2ccccc2)CCN1C(=O)C1CCCCC1 (centres undefined) 4.33%
O=C(C[C@H]1C=C[C@H](NC(=O)c2cccc(F)c2)[C@@H](CO)O1)NCc1ccc(Oc2ccccc2)cc1 8.87%
C[C@@H]1CCCCO[C@@H](CN(C)Cc2ccc(C(=O)Nc3ccccc3N)cc2)[C@H](C)CN([C@H](C)CO)C(=O)c2cc(N(C)C)ccc2O1 4.89%
COc1cccc(NC(=O)CSc2nnc(Cc3ccc(OC)c(OC)c3)o2)c1 37.6%
O=C(COc1ccc(-c2ccccc2)cc1)NN=C1CCCC1 11%
CC(Sc1nc2cc(Cl)ccc2s1)C(=O)Nc1ccc2c(c1)OCO2 (centres undefined) -18.8%
O=C(CN(CC1CCCO1)C(=O)CNS(=O)(=O)c1ccc(F)cc1)NCc1ccco1 (centres undefined) 16.2%
COc1ccccc1C(=O)NC(=O)COC(=O)C1CC1 -1.88%
COc1ccccc1-c1noc(CSc2nc(C)cc(=O)[nH]2)n1 5.85%
O=C(Nc1ccc(CN2CCOCC2)cc1)c1cc(Cl)ccc1Cl -0.035%
COc1ccc(CN(C)C[C@H]2Oc3ccc(NS(=O)(=O)c4c(C)noc4C)cc3CC(=O)N([C@H](C)CO)C[C@H]2C)cc1 6.22%

activation, active:
COc1ccc(/C=C2/C(=O)OCc3cc(OC)c(OC)cc32)c(OC)c1 90.1%
Cc1cc(Br)ccc1NC(=S)NC1CCCC1 46.8%
O=C(Nc1ccc2c(c1)OCO2)c1sc2cc(Cl)ccc2c1Cl 69.2%
COc1ccc(S(=O)(=O)N(C)CC(=O)Nc2ccc3c(c2)OCCO3)cc1OC 79.4%
Cc1ccc(/C=N/NC(=O)COc2ccccc2-c2ccccc2)cc1 267%
CCOc1ccc(/C=N/NC(=O)CSc2ccccn2)cc1O 47.7%
Cn1ncc2c(N3CCCCC3)nc(NCCCO)nc21 60.1%
CCCc1cc(-c2nc(-c3ccc(C)cc3)cs2)ccn1 90.4%
Cc1cc(N/C=C\C(=O)c2ccc(Cl)c(Cl)c2)no1 76.1%
NC[C@H](Cc1ccccc1)NCCc1cc(C(F)(F)F)cc(C(F)(F)F)c1 143%
Cc1c(C(=O)N(C)CCc2cnn(C)c2)oc2c(F)cccc12 44.6%
COc1ccc(CNC(=O)COC(=O)CCS(=O)(=O)c2ccc(C)cc2)cc1OC 45.1%
OC(c1ccc(Cl)cc1)C(CN1CCOCC1)c1ccccc1 (centres undefined) 225%
c1ccc(-c2ccccc2OCCN2CCCCC2)cc1 53.2%
COc1ccc(CC(N)c2csc(NC(=O)Nc3ccc(C(C)C)cc3)n2)cc1 (centres undefined) 193%
